According to the supplement of paper PMC10849652:
The full data set covers some 8,800 targets. This sample favours those with a hit. About 0.5% of all pairs of compound and target were hits. Unmarked numbers belong to inactive results.

Experiments:
Assay in all cases: log2 fold change, soluble protein after heating vs DMSO (PISA); higher = thermal stabilisation; K562 lysate, 10 uM; active = over 0.2 and 3.5 SD of the protein, either way, in both replicates (recomputed)
[1] = compound: CS(=O)(=O)CCNCc1ccc(-c2ccc3ncnc(Nc4ccc(OCc5cccc(F)c5)c(Cl)c4)c3c2)o1 [lapatinib]
In short: (§1)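 Pellets of K562 cells were dounce-homogenised in PBS pH 7.4 with 1 mM MgCl2, and the crude extract was held at 1 mg/mL protein for a 30 min treatment with 10 μM compound. Aliquots were heated for 3 min over 48°C-58°C and pooled before NP-40 was added to 0.5% at 4°C. The supernatant from 21,000xg for 90 min was quantified by TMTpro 16plex LC-MS/MS with channel sums equalised. Values are reported from duplicates as log-two fold change in thermal stability relative to solvent controls.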

[2] = compound: CS(=O)(=O)N1CCN(Cc2cc3nc(-c4cccc5[nH]ncc45)nc(N4CCOCC4)c3s2)CC1 [pictilisib]
In short: as §1

[3] = compound: C[C@@H](Oc1cc(-c2cnn(C3CCNCC3)c2)cnc1N)c1c(Cl)ccc(F)c1Cl [crizotinib]
In short: as §1

[4] = compound: C[C@H](C1=CC=C(C=C1)C(=O)NC2=C3C=CNC3=NC=C2)N
In short: as §1

[5] = compound: C[C@H](Nc1ncnc2nc[nH]c12)c1cc2cccc(Cl)c2c(=O)n1-c1ccccc1 [duvelisib]
In short: as §1

[6] = compound: Cc1cc(Nc2cc(CN3CCOCC3)c3nc(C)c(Cc4ccc(Cl)cc4F)n3n2)n[nH]1 [gandotinib]
In short: as §1

[7] = compound: Cc1cc(Nc2cc(N3CCN(C)CC3)nc(Sc3ccc(NC(=O)C4CC4)cc3)n2)n[nH]1 [tozasertib]
In short: as §1

[8] = compound: Cc1ccc(-n2nc(C(C)(C)C)cc2NC(=O)Nc2ccc(OCCN3CCOCC3)c3ccccc23)cc1 [doramapimod]
In short: as §1

[9] = compound: Cc1ccc(NC(=O)c2ccc(CN3CC[C@H](N(C)C)C3)c(C(F)(F)F)c2)cc1Nc1nccc(-c2cncnc2)n1 [bafetinib]
In short: as §1

[10] = compound: Cc1cccc(CC(=O)N2CCc3c2ccc(-c2cn(C)c4ncnc(N)c24)c3F)n1
In short: as §1

[11] = compound: Cc1cn(-c2cc(NC(=O)c3ccc(C)c(Nc4nccc(-c5cccnc5)n4)c3)cc(C(F)(F)F)c2)cn1 [nilotinib]
In short: as §1

[12] = compound: Cc1nc(Nc2n[nH]c3c2CN(C(=O)N[C@H](CN(C)C)c2ccccc2)C3(C)C)c2sccc2n1
In short: as §1

[13] = compound: Cc1nc(Nc2ncc(C(=O)Nc3c(C)cccc3Cl)s2)cc(N2CCN(CCO)CC2)n1 [dasatinib]
In short: as §1

[14] = compound: Cc1ncc(-c2ccnc(Nc3ccc(S(C)(=O)=O)cc3)n2)n1C(C)C
In short: as §1

[15] = compound: Cn1cc(-c2ccc3c(c2)CCN3C(=O)Cc2cccc(C(F)(F)F)c2)c2c(N)ncnc21
In short: as §1

[16] = compound: Cn1cc(CNCC2CCN(c3ncc(C(=O)NO)cn3)CC2)c2ccccc21 [quisinostat]
In short: as §1

[17] = compound: Cn1cncc1[C@@](N)(c1ccc(Cl)cc1)c1ccc2c(c1)c(-c1cccc(Cl)c1)cc(=O)n2C [tipifarnib]
In short: as §1

[18] = compound: NC(=O)Nc1cc(-c2cccc(F)c2)sc1C(=O)N[C@H]1CCCNC1
In short: as §1

[19] = compound: NC(=O)c1cnc(N[C@@H]2CCCC[C@@H]2N)nc1Nc1cccc(-n2nccn2)c1
In short: as §1

[20] = compound: NC1(c2ccc(-c3nc4ccn5c(=O)[nH]nc5c4cc3-c3ccccc3)cc2)CCC1
In short: as §1

Sequence of UniProt P35249 (P35249 whole entry, looked up): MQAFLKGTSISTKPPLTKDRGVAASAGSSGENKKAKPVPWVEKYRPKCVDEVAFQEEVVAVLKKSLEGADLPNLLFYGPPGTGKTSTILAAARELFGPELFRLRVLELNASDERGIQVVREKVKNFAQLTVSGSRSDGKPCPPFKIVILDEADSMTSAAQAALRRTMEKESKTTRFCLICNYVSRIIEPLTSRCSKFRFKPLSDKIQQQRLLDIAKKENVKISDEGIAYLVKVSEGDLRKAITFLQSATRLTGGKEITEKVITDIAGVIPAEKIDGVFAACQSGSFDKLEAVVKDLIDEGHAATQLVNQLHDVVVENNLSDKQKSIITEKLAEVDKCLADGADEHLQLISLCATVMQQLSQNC
Sequence of UniProt Q9BUV8 (Q9BUV8 whole entry, looked up): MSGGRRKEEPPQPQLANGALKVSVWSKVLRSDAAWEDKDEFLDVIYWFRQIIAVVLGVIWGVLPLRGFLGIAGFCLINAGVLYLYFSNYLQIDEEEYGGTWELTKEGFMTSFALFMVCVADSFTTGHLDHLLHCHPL
Sequence of UniProt Q86U06 (Q86U06 whole entry, looked up): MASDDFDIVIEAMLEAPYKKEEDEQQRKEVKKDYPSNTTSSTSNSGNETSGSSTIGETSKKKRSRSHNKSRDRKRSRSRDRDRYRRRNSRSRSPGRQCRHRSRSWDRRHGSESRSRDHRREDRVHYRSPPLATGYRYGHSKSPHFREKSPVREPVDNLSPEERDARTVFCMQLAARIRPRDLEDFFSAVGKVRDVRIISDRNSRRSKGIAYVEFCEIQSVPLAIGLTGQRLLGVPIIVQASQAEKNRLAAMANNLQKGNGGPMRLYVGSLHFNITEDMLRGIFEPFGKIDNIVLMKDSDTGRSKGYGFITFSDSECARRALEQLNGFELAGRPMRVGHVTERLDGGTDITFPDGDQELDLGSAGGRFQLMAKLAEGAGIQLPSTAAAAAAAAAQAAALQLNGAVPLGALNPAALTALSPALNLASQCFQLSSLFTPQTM
Sequence of UniProt Q9BWH6 (Q9BWH6 whole entry, looked up): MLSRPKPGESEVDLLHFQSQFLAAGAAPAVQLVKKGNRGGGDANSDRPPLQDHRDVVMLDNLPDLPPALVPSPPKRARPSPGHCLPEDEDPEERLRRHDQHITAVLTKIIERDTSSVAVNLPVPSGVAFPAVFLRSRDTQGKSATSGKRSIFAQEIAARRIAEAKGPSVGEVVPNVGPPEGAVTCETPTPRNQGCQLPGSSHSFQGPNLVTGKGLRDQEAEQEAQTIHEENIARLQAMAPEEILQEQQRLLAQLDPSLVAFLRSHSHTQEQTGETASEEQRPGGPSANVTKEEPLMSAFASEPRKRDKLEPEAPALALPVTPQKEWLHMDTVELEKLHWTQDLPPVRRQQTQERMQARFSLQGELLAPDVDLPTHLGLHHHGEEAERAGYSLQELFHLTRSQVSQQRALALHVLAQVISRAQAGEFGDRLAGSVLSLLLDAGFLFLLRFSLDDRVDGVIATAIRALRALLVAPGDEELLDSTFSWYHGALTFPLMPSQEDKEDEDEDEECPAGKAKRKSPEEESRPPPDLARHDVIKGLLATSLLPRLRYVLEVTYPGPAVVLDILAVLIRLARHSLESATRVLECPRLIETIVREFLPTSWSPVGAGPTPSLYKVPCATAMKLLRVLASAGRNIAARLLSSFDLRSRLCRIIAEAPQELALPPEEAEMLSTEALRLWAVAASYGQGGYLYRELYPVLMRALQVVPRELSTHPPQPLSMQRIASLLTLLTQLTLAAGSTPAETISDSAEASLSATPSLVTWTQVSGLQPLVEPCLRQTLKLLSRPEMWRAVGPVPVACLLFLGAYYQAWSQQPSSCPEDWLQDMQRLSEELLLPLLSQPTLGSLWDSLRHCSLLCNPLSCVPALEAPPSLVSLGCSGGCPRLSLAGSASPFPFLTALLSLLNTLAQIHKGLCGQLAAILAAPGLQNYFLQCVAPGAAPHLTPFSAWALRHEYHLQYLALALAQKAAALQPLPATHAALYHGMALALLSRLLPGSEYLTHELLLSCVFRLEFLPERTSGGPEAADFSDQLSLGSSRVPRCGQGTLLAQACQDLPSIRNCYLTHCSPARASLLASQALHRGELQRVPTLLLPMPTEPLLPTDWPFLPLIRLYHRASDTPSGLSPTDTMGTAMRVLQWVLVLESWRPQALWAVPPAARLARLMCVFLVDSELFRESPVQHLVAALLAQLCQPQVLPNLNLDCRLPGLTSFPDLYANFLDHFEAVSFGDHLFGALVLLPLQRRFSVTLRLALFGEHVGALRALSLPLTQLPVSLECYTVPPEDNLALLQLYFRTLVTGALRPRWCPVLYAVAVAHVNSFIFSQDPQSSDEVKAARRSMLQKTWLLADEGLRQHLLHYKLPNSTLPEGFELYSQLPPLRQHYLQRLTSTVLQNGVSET
Sequence of UniProt Q9UPU9 (Q9UPU9 whole entry, looked up): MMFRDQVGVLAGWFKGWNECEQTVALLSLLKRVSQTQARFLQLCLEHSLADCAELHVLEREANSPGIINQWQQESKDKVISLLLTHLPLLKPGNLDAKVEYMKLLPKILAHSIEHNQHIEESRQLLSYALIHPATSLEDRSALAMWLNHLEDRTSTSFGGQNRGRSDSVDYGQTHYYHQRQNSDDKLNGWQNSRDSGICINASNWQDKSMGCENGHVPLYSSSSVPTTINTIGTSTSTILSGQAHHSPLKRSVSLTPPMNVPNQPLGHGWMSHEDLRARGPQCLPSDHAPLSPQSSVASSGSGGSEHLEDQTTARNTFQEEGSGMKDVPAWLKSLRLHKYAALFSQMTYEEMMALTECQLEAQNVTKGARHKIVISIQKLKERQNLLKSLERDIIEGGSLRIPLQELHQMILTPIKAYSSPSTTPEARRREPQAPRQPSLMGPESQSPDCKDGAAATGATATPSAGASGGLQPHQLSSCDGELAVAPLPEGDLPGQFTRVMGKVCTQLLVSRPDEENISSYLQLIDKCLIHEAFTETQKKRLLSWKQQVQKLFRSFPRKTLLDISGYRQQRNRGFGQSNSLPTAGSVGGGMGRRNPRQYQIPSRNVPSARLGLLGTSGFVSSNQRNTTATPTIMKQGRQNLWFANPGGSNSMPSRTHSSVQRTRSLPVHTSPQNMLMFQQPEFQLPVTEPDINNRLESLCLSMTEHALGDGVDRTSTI
Sequence of UniProt Q8TBN0 (Q8TBN0 whole entry, looked up): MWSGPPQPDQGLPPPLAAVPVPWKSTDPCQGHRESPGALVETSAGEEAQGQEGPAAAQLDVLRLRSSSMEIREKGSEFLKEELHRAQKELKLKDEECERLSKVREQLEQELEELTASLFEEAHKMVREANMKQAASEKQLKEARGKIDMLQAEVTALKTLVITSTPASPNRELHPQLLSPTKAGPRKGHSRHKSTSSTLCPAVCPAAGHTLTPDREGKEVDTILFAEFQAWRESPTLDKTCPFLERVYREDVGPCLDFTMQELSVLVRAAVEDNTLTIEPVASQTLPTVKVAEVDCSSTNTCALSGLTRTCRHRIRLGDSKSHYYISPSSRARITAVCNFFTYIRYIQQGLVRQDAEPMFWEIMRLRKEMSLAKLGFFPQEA
Sequence of UniProt Q86X10 (Q86X10 whole entry, looked up): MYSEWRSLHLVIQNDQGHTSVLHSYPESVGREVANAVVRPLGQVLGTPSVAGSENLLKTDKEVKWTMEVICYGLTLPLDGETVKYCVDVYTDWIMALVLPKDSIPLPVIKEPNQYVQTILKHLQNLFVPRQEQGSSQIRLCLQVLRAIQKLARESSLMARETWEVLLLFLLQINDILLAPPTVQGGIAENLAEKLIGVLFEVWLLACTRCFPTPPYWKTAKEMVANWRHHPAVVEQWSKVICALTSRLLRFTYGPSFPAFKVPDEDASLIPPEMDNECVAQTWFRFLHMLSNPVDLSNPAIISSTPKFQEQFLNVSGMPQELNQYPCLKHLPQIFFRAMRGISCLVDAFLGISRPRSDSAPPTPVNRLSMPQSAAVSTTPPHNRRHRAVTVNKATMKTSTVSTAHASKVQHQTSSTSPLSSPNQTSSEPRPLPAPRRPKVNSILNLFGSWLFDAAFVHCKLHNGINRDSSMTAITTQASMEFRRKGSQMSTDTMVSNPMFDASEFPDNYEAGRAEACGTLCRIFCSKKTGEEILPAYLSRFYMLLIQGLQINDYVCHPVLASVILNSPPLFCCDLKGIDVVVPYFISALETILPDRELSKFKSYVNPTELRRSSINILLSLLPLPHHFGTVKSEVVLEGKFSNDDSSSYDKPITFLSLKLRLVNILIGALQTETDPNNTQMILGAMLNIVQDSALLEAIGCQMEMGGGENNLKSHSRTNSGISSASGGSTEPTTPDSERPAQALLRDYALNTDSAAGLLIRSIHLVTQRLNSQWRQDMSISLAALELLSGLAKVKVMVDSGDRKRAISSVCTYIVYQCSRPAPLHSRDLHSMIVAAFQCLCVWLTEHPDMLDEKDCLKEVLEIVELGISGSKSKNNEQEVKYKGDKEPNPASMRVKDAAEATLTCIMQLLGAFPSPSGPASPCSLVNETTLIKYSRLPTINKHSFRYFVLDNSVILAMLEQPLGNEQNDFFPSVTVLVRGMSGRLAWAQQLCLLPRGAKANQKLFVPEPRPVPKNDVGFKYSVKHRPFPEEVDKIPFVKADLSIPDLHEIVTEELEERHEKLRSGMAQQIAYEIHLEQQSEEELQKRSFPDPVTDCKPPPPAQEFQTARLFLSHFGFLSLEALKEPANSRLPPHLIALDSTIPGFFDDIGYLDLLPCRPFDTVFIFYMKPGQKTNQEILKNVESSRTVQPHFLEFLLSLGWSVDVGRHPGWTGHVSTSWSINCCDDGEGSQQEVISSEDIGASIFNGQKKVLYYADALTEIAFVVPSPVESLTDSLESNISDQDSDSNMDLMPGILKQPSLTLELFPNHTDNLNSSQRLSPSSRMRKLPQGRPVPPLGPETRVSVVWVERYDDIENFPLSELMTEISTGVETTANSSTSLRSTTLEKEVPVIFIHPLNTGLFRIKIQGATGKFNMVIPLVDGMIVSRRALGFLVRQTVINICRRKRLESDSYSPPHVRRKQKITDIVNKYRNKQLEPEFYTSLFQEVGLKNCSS

Target | log2 fold change [1] | log2 fold change [2] | log2 fold change [3] | log2 fold change [4] | log2 fold change [5] | log2 fold change [6] | log2 fold change [7] | log2 fold change [8] | log2 fold change [9] | log2 fold change [10] | log2 fold change [11] | log2 fold change [12] | log2 fold change [13] | log2 fold change [14] | log2 fold change [15] | log2 fold change [16] | log2 fold change [17] | log2 fold change [18] | log2 fold change [19] | log2 fold change [20]
RBM23 isoform 2 (UniProt Q86U06) | 0.056 | -0.053 | -0.076 | 0.044 | -0.008 | 0.272 | 0.053 | 0.489 (active) | -0.114 | 0.083 | 0.172 | 0.021 | -0.004 | -0.065 | -0.061 | -0.047 | -0.168 | -0.024 | -0.056 | 0.021
RFC4 (UniProt P35249) | -0.01 | -0.004 | -0.027 | -0.065 | 0.01 | -0.028 | -0.027 | 0.035 | -0.018 | 0.041 | 0.001 | -0.029 | -0.068 | -0.002 | 0.047 | -0.016 | -0.004 | 0.03 | 0.015 | -0.011
RPS4X (UniProt P62701) | -0.006 | 0.009 | -0.024 | 0.209 | 0.012 | -0.038 | -0.018 | -0.01 | -0.008 | -0.04 | 0.01 | -0.023 | 0.025 | -0.002 | -0.003 | 0.016 | 0.01 | -0.001 | -0.034 | 0.008
RAPGEF4 (UniProt Q8WZA2) | -0.061 | 0.047 | -0.24 | -0.804 (active) | 0.104 | 0.38 | -0.088 | -0.041 | -0.212 | 0.543 |  |  | -0.092 |  | -0.061 | -0.491 |  | 0.16 | 0.064 | -0.192
RAB3IL1 (UniProt Q8TBN0) | -0.002 | -0.034 | -0.023 | 0 | -0.003 | -0.014 | -0.004 | -0.012 | 0.006 | -0.02 | -0.025 | -0.026 | -0.048 | 0.041 | 0.017 | -0.002 | 0.037 | 0.004 | 0.017 | 0.033
ROCK1 (UniProt Q13464) | -0.003 | -0.021 | 0.011 |  | 0.006 | -0.04 | 0.027 | -0.025 | -0.016 | 0.031 | -0.013 | -0.001 | -0.004 | 0.006 | 0.011 | -0.01 | 0.001 |  | 0.009 | 0.013
RPAP1 (UniProt Q9BWH6) | -0.012 | -0.027 | -0.026 | -0.026 | 0.021 | -0.002 | 0.018 | 0.001 | -0.041 | 0 | -0.002 | 0.014 | -0.027 | -0.01 | 0.032 | -0.02 | -0.01 | 0.013 | 0.029 | 0.004
SAMD4A (UniProt Q9UPU9) | 0.282 | 0.047 | -0.041 | -0.064 | -0.046 | -0.036 | 0.088 | 0.019 | -0.215 | 0.101 |  |  | -0.228 |  | -0.005 | -0.069 |  | 0.058 | -0.023 | 0.012
RPL8 (UniProt P62917) | -0.005 | 0.01 | 0.059 | 0.147 | 0.008 | -0.072 | 0.033 | -0.038 | 0.071 | -0.051 | -0.005 | -0.004 | 0.035 | -0.028 | -0.013 | 0.222 (active) | 0.027 | -0.019 | -0.008 | -0.006
RBBP7 (UniProt Q16576) | 0.001 | 0.007 | 0.026 |  | 0.02 |  | 0.073 | -0.036 | -0.072 |  | -0.02 | -0.002 | 0.029 | 0.007 | -0.006 | -0.041 | 0.014 | 0.04 | -0.003 | 0.039
RNF17 (UniProt Q9BXT8) | -0.02 | 0.031 | 0.105 | 0.08 | -0.071 | 0.028 | 0.119 | 0.006 | -0.285 | -0.257 |  |  | -0.055 |  | 0.061 | 0.142 |  | 0.054 | 0.046 | 0.043
RAB6D (UniProt Q53S08) | 0.005 | -0.008 | -0.036 | -0.058 | 0 | 0.189 | 0.015 | -0.001 | -0.136 | 0.154 | -0.028 | -0.019 | -0.004 | 0.111 | -0.008 | -0.056 | -0.162 | -0.006 | -0.013 | -0.064
RPS29 (UniProt P62273) | -0.024 | 0.03 | 0.054 | 0.793 (active) | -0.02 | -0.202 | -0.128 | -0.105 | 0.205 | -0.315 | 0.117 | 0.072 | 0.22 | 0.061 | 0.112 | 0.361 | 0.094 | -0.116 | -0.024 | -0.068
RALGAPB isoform 3 (UniProt Q86X10) |  | -0.018 |  | -0.04 | -0.396 | -0.33 | 0.027 |  | -0.255 | -0.026 |  |  | 0.052 |  | -0.034 |  |  |  |  | 
RNASEH1 (UniProt O60930) |  |  |  | -0.014 |  | -0.174 |  |  |  | 0.274 |  |  |  |  |  |  |  |  |  | 
QSER1, A0A3B3IRW6 | -0.04 |  | -0.072 |  | 0.005 |  | -0.033 | 0 |  |  | -0.028 | 0.056 | 0.018 | 0.042 | 0.052 | -0.117 | -0.048 | 0.064 | -0.027 | -0.048
RFWD3 (UniProt Q6PCD5) |  | -0.12 | -0.066 | 0.036 | 0.041 | 0.004 | -0.037 | 0.036 | -0.04 | 0.107 | 0.042 | -0.066 | 0.027 | -0.082 | 0.004 | -0.041 | -0.037 | 0.003 |  | -0.053
RAB5IF isoform 5 (UniProt Q9BUV8) | -0.043 | -0.122 |  | 0.753 (active) | -0.071 | -0.234 | 0 |  | 0.221 | -0.357 | -0.033 | -0.033 | -0.108 | -0.003 | 0.06 |  | -0.189 |  | 0.026 | -0.096
